Assay results: PubChem BioAssay AID624273 (Broad Institute, 2012)
Hit rate of the full screen: of about 1,000 compounds, about 230 (23%) were called active. Another 1% or so got no clear call; they are omitted. No rule for the calls is given here. The list shows a part of the results. Results with a measured potency or affinity are listed apart.

Target: Long-chain-fatty-acid--AMP ligase FadD28 (Mycobacterium tuberculosis (strain ATCC 25618 / H37Rv)) (UniProt P9WQ59)
Assay: inhibitors of FadD28 bisubstrate probe binding, dose response, biochemical, fluorescence polarization, cherry-pick (AID 624273)
Conditions: series mostly up to 50 µM

Long-chain-fatty-acid--AMP ligase FadD28 (Mycobacterium tuberculosis (strain ATCC 25618 / H37Rv)), sequence (P9WQ59 whole entry, looked up): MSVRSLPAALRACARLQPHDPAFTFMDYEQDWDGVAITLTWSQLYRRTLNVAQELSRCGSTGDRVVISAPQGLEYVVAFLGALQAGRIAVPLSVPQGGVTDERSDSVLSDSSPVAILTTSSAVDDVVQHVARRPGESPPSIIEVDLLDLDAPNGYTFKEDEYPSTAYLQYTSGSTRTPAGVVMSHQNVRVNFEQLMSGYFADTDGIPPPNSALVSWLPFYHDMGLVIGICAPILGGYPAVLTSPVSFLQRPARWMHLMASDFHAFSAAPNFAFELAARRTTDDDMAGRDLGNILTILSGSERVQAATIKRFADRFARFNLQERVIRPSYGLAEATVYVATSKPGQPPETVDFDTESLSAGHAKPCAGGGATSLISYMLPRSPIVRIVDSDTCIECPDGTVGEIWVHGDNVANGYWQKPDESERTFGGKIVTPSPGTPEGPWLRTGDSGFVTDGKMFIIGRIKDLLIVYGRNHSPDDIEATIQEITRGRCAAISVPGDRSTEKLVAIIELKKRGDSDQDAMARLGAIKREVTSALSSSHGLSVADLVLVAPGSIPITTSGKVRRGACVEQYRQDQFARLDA

Row | SMILES | outcome
1 | Cc1nn(C(=O)c2ccco2)c(C)c1Br | inactive
2 | Cc1cc(NC(=O)Nc2cccc3ccccc23)no1 | inactive
3 | COc1ccc2nc(-c3ccc(F)cc3)sc2c1 | inactive
4 | Cc1ccc(C(=O)NN2C(=O)/C(=C/c3cccn3C)SC2=S)cc1 | inactive
5 | O=C(NC(=S)NCc1nc2ccccc2[nH]1)c1ccccc1F | inactive
6 | C=CCSc1nc(=O)n2cccc(C)c2n1 | inactive
7 | c1ccc(-c2cnn3c(-c4ccccc4)c(-c4ccccc4)nc3n2)cc1 | inactive
8 | O=C(COc1ccccc1-c1ccccc1)NCc1cccc(Cl)c1 | inactive
9 | COc1ccc(CNCCc2ccc3c(c2)OCO3)cc1Br | inactive
10 | CC(C)c1ccc(NC(=O)CCCC(=O)NCCc2ccccc2)cc1 | inactive
11 | CC(C)(C)c1ccc(NC(=O)C(=O)C2C(=O)Nc3ccccc32)cc1 (centres undefined) | inactive
12 | COC(=O)c1c(N(S(C)(=O)=O)S(C)(=O)=O)sc2c1CCN(c1ncc(C(F)(F)F)cc1Cl)C2 | inactive
13 | CCOC(=O)C1=C(C)OC(N)=C(C#N)C1c1cc(F)ccc1F (centres undefined) | inactive
14 | Cc1cc(C)n2nc3nc(N4CCCC4)nc(-c4ccccc4)c3c2n1 | inactive
15 | CC(=O)NN1C(=O)/C(=C\c2ccc(Br)o2)SC1=S | inactive
16 | O=C(CSc1nc2ccsc2c(=O)n1Cc1ccc(C(=O)O)cc1)NCc1ccco1 | inactive
17 | Cc1nn(CCc2nn[nH]n2)c2nc(-c3ccc(C4CCCCC4)cc3)cc(C(F)(F)F)c12 | inactive
18 | O=C(CSc1nc2ccccc2[nH]1)NC1CCCc2ccccc21 (centres undefined) | inactive
19 | CCOC(=O)c1[nH]nc2c1C(=O)N(CC)C2=O | inactive
20 | Cc1cc(-n2c(C)cc(C(=O)COc3ccc(F)c(F)c3)c2C)no1 | inactive
21 | COc1ccc(OCC(=O)NNC(=O)C(=O)N2CCCC2)cc1 | inactive
22 | COc1ccc(S(=O)(=O)N(C)C[C@H]2Oc3ccc(NC(=O)Nc4ccc5c(c4)OCO5)cc3C(=O)N([C@H](C)CO)C[C@@H]2C)cc1 | inactive
23 | O=C(CSc1nnc(CNC(=O)C23CC4CC(CC(C4)C2)C3)n1-c1ccccc1)Nc1ccc(F)cc1 | inactive
24 | CCCCCCCCCCCCC(=O)CCCCC(=O)O | inactive
25 | COc1ccc(OC)c(NC(=O)c2nnn(CCc3ccccc3)c2N)c1 | inactive
26 | COc1ccc(N2CC(C(=O)Nc3cccnc3)CC2=O)cc1 (centres undefined) | inactive

Row | SMILES | outcome
27 | COc1ccc(CN2CCC(C(=O)Nc3ccc(Oc4cccnc4)cc3)CC2)c(C)c1C | inactive
28 | O=C(Nc1ccc(Cc2ccncc2)cc1)C1CCC(N2C(=O)C3C4C=CC(C4)C3C2=O)CC1 (centres undefined) | inactive
29 | O=C(COc1ccccc1)Nc1ccc(CN2CCCCC2)cc1 | inactive
30 | COc1ccc(N(CC(=O)NC2CCCCC2)C(=O)CCC(=O)Nc2nc(C)cs2)cc1 | inactive
31 | CCOC(=O)CSc1nc(C)c2ccccc2n1 | inactive
32 | CCOC(=O)c1ccc(Nc2cc(C)nc(-c3ccccc3O)n2)cc1 | inactive
33 | CCOC(=O)c1ccc(NS(=O)(=O)c2ccc3c(c2)NC(=O)CCS3)cc1 | inactive
34 | COc1cc2[nH]c(Cl)c([N+](=O)[O-])c2cc1OC | inactive
35 | CCC1CCC(C(=O)NNC(=O)c2cc(-c3ccco3)[nH]n2)CC1 (centres undefined) | inactive
36 | CCOC(=O)C1CCCN(C(=O)c2cc(Nc3ccc(OC)c(OC)c3)nc3ccccc23)C1 (centres undefined) | inactive
37 | CCOC(=O)C1CCCN(C(=O)C2c3ccccc3Oc3ccccc32)C1 (centres undefined) | inactive
38 | CCCCc1c(O)nc(SCC(=O)N2CCOCC2)n(-c2ccc(OC)cc2)c1=O | inactive
39 | CCOc1ccc(-c2nnc(SCC(=O)N3CCCC3)o2)cc1 | inactive
40 | Cn1c(=O)c2c(ncn2Cc2ccc(Cl)cc2)n(C)c1=O | inactive
41 | COc1ccc2c(C)cc(SCC(=O)N(C)C3CCS(=O)(=O)C3)nc2c1 (centres undefined) | inactive
42 | Cc1ccccc1Nc1ccc([N+](=O)[O-])cn1 | inactive
43 | O=C(COC(=O)c1ccccc1NC(=O)c1ccco1)Nc1ncc(Cl)cc1Cl | inactive
44 | Cn1ccc(C(=O)NC(=S)Nc2ccc([N+](=O)[O-])cc2O)n1 | inactive
45 | COc1ccc(C(=O)NNC(=O)C(=O)N2CCCCC2)cc1OC | inactive
46 | Cc1ccccc1CS(=O)(=O)Cc1ccc(C(=O)NCc2ccco2)o1 | inactive
47 | O=C(NCc1n[nH]c(=S)n1-c1ccccc1)c1ccco1 | inactive
48 | COc1ccccc1NC(=O)Nc1cccc(C)n1 | inactive
49 | CC(=O)c1cccc(NC(=O)COC(=O)c2ccccc2C)c1 | inactive
50 | COc1ccc(C(=O)COC(=O)CNS(=O)(=O)c2ccc(C)cc2)cc1 | inactive
51 | COc1cccc(C(=O)NCc2ccccc2OC)c1 | inactive
52 | COC(=O)c1cc2oc(C)cc2n1CC(=O)N(C)c1ccccc1 | inactive

Row | SMILES | outcome
53 | O=C(Cn1c(=O)oc2ccccc21)Nc1cccc(Cl)c1 | inactive
54 | COc1cccc(NCc2cc(=O)oc3cc(-c4ccccc4)c(O)cc23)c1 | inactive
55 | CCOC(=O)Cn1cc(C(=O)c2ccco2)c2ccccc21 | inactive
56 | COc1ccc(-c2cc(C)no2)cc1S(=O)(=O)N(C)c1cccc(C)c1 | inactive
57 | COc1ccccc1C(=O)COC(=O)c1nc2nc(C)cc(C)n2n1 | inactive
58 | CCCSC1=N/C(=C\C=C\c2ccco2)C(=O)S1 | inactive
59 | CC(C)(C)NC(=O)Cn1nnc(-c2ccccc2Cl)n1 | inactive
60 | COc1cccc(NC(=O)Cn2nnc(C(=O)Nc3ccccc3)c2N)c1 | inactive
61 | COc1ccc(OC)c(NC(=O)NNC(=O)c2cc3occc3[nH]2)c1 | inactive
62 | COc1ccc(CC(=O)OCC(=O)NC(=O)NC23CC4CC(CC(C4)C2)C3)cc1 | inactive
63 | Cc1ccc(NC(=O)CN(C)C(=O)c2cc(-c3ccco3)nc3ccccc23)cc1 | inactive
64 | CCc1nc(C)cn1S(=O)(=O)c1cc(C)c(OC)c(C)c1C | inactive
65 | Cc1cccc(OCC(=O)N2CCN(C(=O)Cc3ccccc3)CC2)c1 | inactive
66 | COc1cccc(OCCn2cc(/C=N/NC(=O)c3ccncc3)c3ccccc32)c1 | inactive
67 | COc1cc(/C=N/NC(=O)Cn2nc([N+](=O)[O-])cc2C)cc(Br)c1OCc1ccccc1 | inactive
68 | COc1ccc2c(c1OC)C(=O)N1C2SC(C)(C)[C@H]1C(=O)NCCCOC(C)C (some centres undefined) | inactive
69 | Cc1cccc(-n2c(O)c(C=NCCCN3CCOCC3)c3ccccc3c2=O)c1 | inactive
70 | Nc1ccccc1C#Cc1ccc([N+](=O)[O-])cc1 | inactive
71 | Cc1cccnc1C(NC(=O)C1CCN(CCCc2ccccc2)CC1)c1ccc(Cl)cc1 (centres undefined) | inactive
72 | CON(C)C(=O)c1ccccc1N(C)C(=O)OC(C)(C)C | inactive
73 | O=C(CSc1nnc(Cc2ccccc2)o1)c1ccc2c(c1)OCO2 | inactive
74 | CC1CCN(S(=O)(=O)c2ccc(NC(=O)Cn3nnc(-c4ccccc4F)n3)cc2)CC1 | inactive
75 | O=C(CSc1ccc(-c2nc3ccccc3[nH]2)cn1)Nc1ccc(S(=O)(=O)NC2CC2)cc1 | inactive
76 | Cc1ccc(NC(=O)COC(=O)c2cccc(S(=O)(=O)N3CCCCCC3)c2)cc1 | inactive
77 | Cc1ccc(C)c(OCCC(=O)OCC(=O)Nc2cccc(S(=O)(=O)N3CCCC3)c2)c1 | inactive
78 | CC(Sc1nnc(CNc2cccc3ccccc23)n1-c1ccccc1)C(=O)N/N=C/c1ccco1 (centres undefined) | inactive

Row | SMILES | outcome
79 | Cc1cc(C)c2sc(N(CCCN(C)C)C(=O)c3ccc(S(=O)(=O)N4CCCc5ccccc54)cc3)nc2c1 | inactive
80 | CC1(C)Oc2ccc3ccc(=O)oc3c2/C(=C/O)C1=O | inactive
81 | COc1ccc(C2NC3=C(CCC3)C3(C#N)C4(N=C(N)C23C#N)OCCO4)cc1 (centres undefined) | inactive
82 | O=C(Cc1ccc(Cl)cc1)Nc1ccc(N2CCN(C(=O)c3ccco3)CC2)c(Cl)c1 | inactive
83 | Cc1nn(-c2ccccc2)c(Cl)c1/C=N/NC(=O)c1cccnc1 | inactive
84 | CCOC(=O)c1c(C)nc2sc3c(=O)n(-c4ccc(C(C)=O)cc4)cnc3c2c1-c1ccc(OC)cc1 | inactive
85 | C=CCOc1ccc(C2OC34CCCCC3C(C#N)(C#N)C2(C#N)C(=N)O4)cc1 (centres undefined) | inactive
86 | N/C(CSc1ccc(Cl)cc1)=N\NC(=O)c1ccncc1 | inactive
87 | Cc1c(NC(=O)c2ccc3ncccc3c2)c(=O)n(-c2ccccc2)n1C | inactive
88 | COC(=O)c1cc(C)nc2c1C(=O)C(=O)C=C2N1CCOCC1 | inactive
89 | Cc1ccc(OCCC(=O)OCC(=O)c2c(N)n(CC(C)C)c(=O)n(C)c2=O)cc1 | inactive
90 | CCC(=O)c1cccc(-c2ccccc2)c1CC | inactive
91 | COc1cc(OC)c(C2=NOC(C(=O)Nc3c(C)n(C)n(-c4ccccc4)c3=O)C2)cc1Cl (centres undefined) | inactive
92 | COc1ccc(CN(C)C(=O)c2ccc(OCC(=O)Nc3cccc(C(F)(F)F)c3)c(OC)c2)c(OC)c1 | inactive
93 | CCCCOc1ccc(Nc2cc(Cl)ccc2C(=O)O)cn1 | inactive
94 | N#CCC(=O)Nc1ccc(C(=O)OCC(=O)Nc2cccc(C(F)(F)F)c2)cc1 | inactive
95 | Cc1ccc(NC(=O)CN2C(=O)S/C(=C/c3ccc(-c4cc(C(=O)O)ccc4C)o3)C2=O)cc1C | inactive
96 | O=C(NCc1ccccc1)C1=C[C@@H](c2ccc(C(F)(F)F)cc2)C[C@@H](OCCCCO)O1 | inactive
97 | NC(Cc1ccc(C(F)(F)F)cc1)c1csc(NC(=O)Nc2ccccc2Cl)n1 (centres undefined) | inactive
98 | Cc1onc(C(=O)N2CCC(C(N)=O)CC2)c1-c1ccccc1Cl | inactive
99 | COc1cc(NC(=O)C2CCN(S(=O)(=O)c3ccc(Cl)cc3)CC2)ccc1-n1cnnn1 | inactive
100 | CSc1cccc(CN2CCC(CCC(=O)NC3CC3)CC2)c1 | inactive
101 | S=c1nc(-c2ccco2)[nH][nH]1 | inactive
102 | COc1ccc(OC)c(-n2c(-c3cc(-c4ccco4)[nH]n3)n[nH]c2=S)c1 | inactive
103 | Cc1nnc(NC(=O)C2CC(=O)N(c3ccc4c(c3)OCCO4)C2)s1 (centres undefined) | inactive
104 | COc1ccc(C2(CNC(=O)C(c3ccccc3)c3ccccc3)CCOCC2)cc1OC | inactive
